PubChem BioAssay AID488857 (Sanford-Burnham Center for Chemical Genomics, 2010)
Screen size: about 1,400 compounds; about 560 (40%) were called active. The set was probably picked from earlier hits. The list shows a part of the results. A number with no mark means an inactive call.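 How the source made its calls: active means mean inhibition over duplicate tests at 10 µM above 50%; inactive means the rest.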

assay: ASC/caspase-1 reporter retest in S. cerevisiae at one dose, specificity check for NALP1 project (AID 488857); details: S. cerevisiae ASC/Caspase-1, beta-galactosidase luminescence, 24 h; at 10 µM; active compounds read high

Compound	inhibition
COc1ccc(NC(=O)N2CCC(CO)(CC3CCCCO3)CC2)c(OC)c1 (stereo not drawn)	40.4%
Cn1c(/C(C#N)=C/C2CC=CCC2)nc2ccccc21 (stereo not drawn)	45.5%
CCCNC(=O)c1nnsc1S(=O)c1ccc(Cl)cc1 (stereo not drawn)	96.7% (active)
CN(C=[N+](C)C)c1cccc2c1C(=O)c1ccccc1C2=O	42.7%
O=C(c1ccccc1)c1ccc(OCC(O)CNC2CCCc3ccccc32)cc1 (stereo not drawn)	38.8%
c1cc2c3c(cccc3c1)NC1(CCCCCC1)N2	19.9%
CC(C)N1CCC2(CC1)N=C(c1ccc3c(c1)OCO3)CC(c1cc(Cl)ccc1O)N2 (stereo not drawn)	74.5% (active)
CN1CCN(C2=C(Cl)C(=O)N(CCc3ccccc3)C2=O)CC1	47.1%
CCOC(=O)c1cnc2ccccc2c1Nc1cc(C(=O)O)ccc1C	28.2%
N/C(Cc1ccc(Cl)cc1Cl)=N\OC(=O)c1cccs1	53.2% (active)
CN(C)c1ccc(N2C(=O)CC(Sc3ccccc3C(=O)O)C2=O)cc1 (stereo not drawn)	59.8% (active)
CS(=O)(=O)N(Cc1ccccc1)c1ccc(C(=O)Nc2ccc3c(c2)OCO3)cc1	36%
CCCCN(C)C(=O)c1nc2ccccn2c1CNCCCn1ncc2ccccc21	33.2%
CCOC(=O)c1c(C)[nH]c2c1-c1ccccc1C(=O)C2=O	26.6%
CN1CCN(S(=O)(=O)c2ccc(Br)c3nsnc23)CC1	45.2%
CCn1nc(C)cc1Nc1ccccc1	32.9%
COc1ccc2cc(C(C)c3nc4ccccc4c(=O)n3N)ccc2c1 (stereo not drawn)	59.4% (active)
O=C1c2ccccc2-c2cccc(NS(=O)(=O)c3ccc(C(F)(F)F)cc3)c21	36.2%
Clc1ccc(OCCOCCN2CCc3ccccc3C2)c(Cl)c1	58.2% (active)
COC(=O)c1ccc(NC(=O)C(=O)N2CCCC2)cc1	52.5% (active)
COc1ccc(C2=NN3C(=O)c4c(ccc(OC)c4OC)C3C2)cc1 (stereo not drawn)	50.4% (active)
COc1ccc(-c2nc(N)n(S(=O)(=O)c3ccc(C)cc3)n2)cc1	63.5% (active)
Cc1ccccc1N(CC(=O)N/N=C/c1ccccc1Cl)C(=O)c1ccccc1	35.8%
CC(C)N(C)CCOC(=O)c1ccccc1Br	28.4%
CC(C)Oc1ccc(NC(=O)CCC(=O)O)cc1	28.5%
Cc1ccsc1/C=N/n1c(-c2ccccn2)n[nH]c1=S	54.9% (active)

Compound	inhibition
C=C(C)C1Cc2c(C)nn(-c3ccccn3)c2C1 (stereo not drawn)	36.1%
CCOC(=O)c1ccc(N2C(=O)CC(N3CCCC(C)C3)C2=O)cc1 (stereo not drawn)	49.7%
Cc1cc(N/N=C/c2cccc(Cl)c2)nc(NCc2ccccc2)n1	55.9% (active)
CCC(Cc1ccccc1)NC(=O)C1CCN(S(=O)(=O)c2c(C)noc2C)CC1 (stereo not drawn)	28.6%
O=C(COC(=O)c1cccs1)Nc1nc(-c2ccccc2)cs1	48.2%
Cc1cc(C)cc(NS(=O)(=O)c2ccc(NC(=S)Nc3ccccc3)cc2)c1	23.9%
N#CC(C#N)=C1C=CC=CN1/C(=C\c1ccccc1Cl)C(=O)c1ccccc1	17.6%
O=C1N/C(=N\N=C\c2cccnc2)SC1Cc1ccc(SC(F)F)cc1 (stereo not drawn)	29.8%
COCC(=O)n1nc(-c2ccc(Cl)cc2)nc1NCc1ccc(F)cc1	36.2%
O=C(/C=N/O)Nc1cccnc1	41.3%
COc1cccc(CNC(=O)CSc2ccc(-c3ccncc3)nn2)c1	27.2%
CS(=O)(=O)c1nc(-c2ccco2)cc(C(F)(F)F)n1	90.7% (active)
CCCCCCCCCCCCCCCC[n+]1cccc(C(=O)N(CC)CC)c1	93.2% (active)
Cc1nc(/N=C(\N)NC(=O)N2c3ccccc3Sc3ccccc32)nc2ccccc12	53.6% (active)
CCCCCCCCNC(C)C(O)c1ccc(SC(C)C)cc1 (stereo not drawn)	38.9%
Cc1c(Cl)c([N+](=O)[O-])nn1Cc1ccc(C(=O)N/N=C\c2ccccn2)o1	31.1%
Fc1ccccc1-c1ccc(/C=N/Nc2nc3ccccc3[nH]2)o1	70% (active)
Cc1ccc(C(=O)O)cc1N=Cc1cc(Br)cc(Br)c1O	83.5% (active)
Cc1cc(C)n(C(C[N+](=O)[O-])c2ccc(Cl)cc2)n1 (stereo not drawn)	99.2% (active)
OC(CSc1c(Cl)cccc1Cl)CN1CCN(c2ccccc2F)CC1 (stereo not drawn)	50.8% (active)
COc1ccc(N2CCN(CCNC(=O)Nc3ccc(Cl)cc3)CC2)cc1	39.5%
Cc1noc2ncc(C(=O)c3cc(F)ccc3O)cc12	27.6%
O=C(Nc1ccccc1)N1CCc2ccccc2C1	71.7% (active)
O=C1c2ccccc2C(=O)c2cc(NC(=O)C3CC3)ccc21	51.6% (active)
CC(NC(=O)c1ccc(F)cc1)C(=O)NC1=NCCS1 (stereo not drawn)	38.4%
C=CCOc1ccc2ccccc2c1/C=N/O	64.3% (active)

Compound	inhibition
CCCCCCCCCCCCCCCC[n+]1ccc(/C=N/O)cc1	85.1% (active)
O=c1[nH][nH]c(-c2ccccc2O)c1C(C[N+](=O)[O-])c1ccc(Cl)cc1Cl (stereo not drawn)	42.1%
CC(C)c1ccc(NCCC(=O)c2cccs2)cc1	42%
O=C(Oc1cccc2cccnc12)c1ccc(N2C(=O)C3C4CCC(C4)C3C2=O)cc1 (stereo not drawn)	31.9%
O=C1c2ccsc2SCCN1Cc1c(Cl)cccc1Cl	56.2% (active)
CCCOc1ccc(C(=O)NC(C)C(=O)O)cc1 (stereo not drawn)	40.4%
CCN(CCO)Cc1csc2ccc(Br)cc12	55.5% (active)
O=S(=O)(c1ccc(Br)cc1)N1CCCN(Cc2cccc(F)c2)CC1	61.5% (active)
COc1cc(/C=C/C(=O)Nc2ccc(C)cc2)cc(OC)c1OC	46.8%
CCc1ccc(NCc2nc(-c3ccccc3)no2)cc1	57.2% (active)
COc1ccc(Nc2ncccc2C(=O)NCc2ccccc2)cc1	67% (active)
Nc1[nH]ncc1N=Nc1ccc(Cl)cc1	64.8% (active)
Cc1cs/c(=N\N=C\c2ccccc2)n1Cc1ccco1	54.1% (active)
CCCCNCCOCCOc1ccccc1-c1ccccc1	55.2% (active)
CN(C)Cc1ccccc1Sc1ccccc1Br	49%
CCOC(=O)c1sc(=S)n(-c2ccc(OC)cc2)c1C	48.9%
Cc1ccc(Nc2cc(C)nc(NCc3ccccc3)n2)cc1	61.2% (active)
CCc1ccc(C(=O)NCc2ccc(Cl)cc2Cl)cc1	49.6%
Cc1c(Cl)sn(-c2ccc(Cl)cc2)c1=O	84.5% (active)
Cc1ccc(NC(=O)CNc2ccc(OC(C)C)cc2)cc1	39.6%
O=C(Cc1coc2cc3c(cc12)CCC3)NCC1(N2CCCCC2)CCCCC1	45%
Cc1ccc(NC(=O)CSC2=Nc3ccccc3C3CC=NN23)c(C)c1 (stereo not drawn)	56.6% (active)
CC(C)Sc1nnc([C@H](Cc2ccccc2)NC(=O)OC(C)(C)C)o1	41.7%
CCOc1ccc(OCCSc2nc3ccccc3o2)cc1	44.1%
Cc1ccc(OC(=S)Nc2ccc(O)cc2)cc1	88.4% (active)
CC[N+]1(CC)CC2=Cc3c(ccc4ccccc34)CC2C1 (stereo not drawn)	35.5%

Compound	inhibition
CCOC(=O)NC1(NCc2ccccc2)Oc2ccccc2O1	38.3%
CC(C)C(NC(=O)CN1C(=O)c2ccccc2S1(=O)=O)C(C)C	33.5%
Cc1[nH]c2ccccc2c1C(=O)CSc1nc2ncc(Cl)cc2[nH]1	36.2%
CCCCNCCOCCOc1ccc(Cl)cc1Br	49%
Cc1ccc(C(C[N+](=O)[O-])c2c(N)n(C)c(=O)n(C)c2=O)cc1 (stereo not drawn)	98.2% (active)
O=c1ncn(-c2cccc(F)c2)c2ncccc12	35.6%
CC(/C=N/NC(=O)CCn1nnc2ccccc21)=C\c1ccccc1	42.8%
Cc1cccc(OC(=O)c2cn(C)nc2C(F)(F)F)c1C	50.9% (active)
O=[N+]([O-])c1ccc(/C=N/NS(=O)(=O)c2ccc(Cl)cc2)o1	23.6%
COc1ccccc1OCC(=O)N/N=C/C=C/c1ccc([N+](=O)[O-])o1	15.4%
Cc1ccc(S(=O)(=O)N(C)C)cc1NC(=O)Nc1ccccc1F	24.1%
CC1(C)CCSC(/C=C/c2ccccc2)=N1	92% (active)
O=C(Nc1ccc(Cl)cc1)C1=Cc2ccccc2OC1	65.8% (active)
Cc1ccc(-c2cc(NC(=O)CSc3n[nH]c(N)n3)n(-c3ccccc3)n2)cc1	21.9%
C/C(=N\NC(=O)c1c[nH]c2ccccc12)c1ccco1	40.6%
O=S(=O)(Nc1cc(Sc2cccc3cccnc23)c(O)c2ccccc12)c1ccc(F)cc1	90.7% (active)
Fc1ccc(Nc2ccnc(Nc3ccc(F)cc3)n2)cc1	46.8%
OC(CNCCC1C=Nc2ccccc21)Cn1c2ccc(Cl)cc2c2cc(Cl)ccc21 (stereo not drawn)	53.8% (active)
COc1ccc(OCC#CCNC(C)(C)C)cc1	30.3%
CC1CC(C)CN(S(=O)(=O)c2ccc(C(=O)NCc3ccc4c(c3)OCO4)cc2)C1 (stereo not drawn)	31.6%
CC1Cc2ccccc2N1CC(=O)Nc1ccc2c(c1)OC(F)(F)O2 (stereo not drawn)	29.9%
CC(=O)c1c(C)oc2c1C(=O)c1ccccc1C2=O	74.2% (active)
COc1ccc(C(=O)C2CCCN(C(=O)Cn3nc(C)cc3C)C2)cc1F (stereo not drawn)	46.8%
O=C(N/N=C/c1cccc(F)c1)c1c(O)c2ccccc2[nH]c1=O	38.5%
O=C(Nc1ccc(-c2nc3ccccc3s2)cc1)C1=COCCO1	55.6% (active)
